Test results taken from PubChem BioAssay (NCATS).
Results filed as inconclusive are left out. A call without a number means that no potency is given here. Activity calls are given as the source filed them. The call rests on the fitted dose curve; in most records, active means well fitted inhibition curve with a large enough effect; inconclusive means small, poorly fitted or top-dose-only effect; inactive means flat fitted curve, though single readings scatter.

Assays:
Assay in all cases: qHTS profiling for inhibitors of Plasmodium falciparum proliferation (AID 504749); further: nearly all actives have a fitted effect of over 60% in size
Conditions in all cases: P. falciparum in erythrocytes, SYBR Green DNA, 72 h; series mostly up to 28.7 µM
[1] = system: CP325
Method in brief: (§1)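 Parasite proliferation within erythrocytes, 72 h exposure. Endpoint: SYBR Green I fluorescence after overnight lysis at room temperature. Controls: 0.29 uM artemisinin, DMSO.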

[2] = system: CP329
Method in brief: as §1

[3] = system: CP335
Method in brief: as §1

[4] = system: DFO2036
Method in brief: as §1

[5] = system: DIV14
Method in brief: as §1

[6] = system: DIV17
Method in brief: as §1

[7] = system: DIV30
Method in brief: as §1

[8] = system: Dd2
Method in brief: as §1

[9] = system: ECU
Method in brief: as §1

[10] = system: FAB9
Method in brief: as §1

[11] = system: GB4
Method in brief: as §1

[12] = system: HB3
Method in brief: as §1

[13] = system: ICS
Method in brief: as §1

[14] = system: JCK
Method in brief: as §1

[15] = system: N140
Method in brief: as §1

[16] = system: P93_24
Method in brief: as §1

[17] = system: P94_40
Method in brief: as §1

[18] = system: PAD
Method in brief: as §1

[19] = system: PC15
Method in brief: as §1

[20] = system: CP315
Method in brief: as §1
Potency means the concentration at half of the fitted maximal effect.

Row | Structure (SMILES) | Potency [1] | outcome [2] | Potency [3] | Potency [4] | Potency [5] | Potency [6] | Potency [7] | Potency [8] | Potency [9] | Potency [10] | Potency [11] | Potency [12] | Potency [13] | Potency [14] | Potency [15] | Potency [16] | Potency [17] | Potency [18] | Potency [19] | Potency [20]
1 | CC(c1cc2ccccc2s1)N(O)C(N)=O (centres undefined) | inactive | inactive | inactive | inactive | inactive | inactive | inactive | inactive | inactive | inactive | inactive | inactive | inactive | inactive | inactive | inactive | inactive | inactive | inactive | –
2 | Nc1nc2ccc(OC(F)(F)F)cc2s1 | inactive | inactive | inactive | inactive | – | inactive | inactive | inactive | inactive | inactive | inactive | inactive | inactive | inactive | inactive | inactive | – | inactive | inactive | inactive
3 | Cc1cc2c(C(C)C)c(O)c(O)c(C=O)c2c(O)c1-c1c(C)cc2c(C(C)C)c(O)c(O)c(C=O)c2c1O | – | – | – | – | – | – | – | 11.2 µM (active) | – | inactive | – | – | 5.01 µM (active) | – | – | – | – | – | – | –
4 | O=NN(CCCl)C(=O)NCCCl | inactive | inactive | – | – | inactive | inactive | inactive | inactive | inactive | inactive | – | inactive | – | inactive | inactive | inactive | inactive | inactive | inactive | inactive
5 | CCOC(=O)N1CCC(=C2c3ccc(Cl)cc3CCc3cccnc32)CC1 | – | – | – | inactive | 7.57 µM (active) | 9.53 µM (active) | 13.5 µM (active) | – | 12.6 µM (active) | inactive | 12 µM (active) | – | 2.24 µM (active) | – | 3.98 µM (active) | – | 11.2 µM (active) | 3.16 µM (active) | 11.2 µM (active) | –
6 | C1COC(NC(C2CC2)C2CC2)=N1 | – | – | inactive | – | – | – | inactive | inactive | – | inactive | – | inactive | – | inactive | – | – | – | 11.2 µM (active) | inactive | inactive
7 | Clc1ccc(Nc2nnc(Cc3ccncc3)c3ccccc23)cc1 | inactive | inactive | – | inactive | – | – | – | – | 14.1 µM (active) | inactive | inactive | inactive | – | inactive | – | – | – | – | inactive | inactive
8 | NC[C@H](O)c1ccc(O)c(O)c1 | inactive | inactive | inactive | inactive | – | inactive | inactive | inactive | inactive | inactive | inactive | inactive | inactive | inactive | inactive | inactive | inactive | inactive | inactive | inactive
9 | CCOC(=O)C1=C[C@]2(CC)CCCN3CCc4c(n1c1ccccc41)[C@@H]32 | – | – | – | – | 12 µM (active) | 15.1 µM (active) | 13.5 µM (active) | – | – | – | – | – | 8.91 µM (active) | – | 12.6 µM (active) | 12.6 µM (active) | – | – | – | –
10 | COc1ccc2nc(S(=O)Cc3ncc(C)c(OC)c3C)[nH]c2c1 (centres undefined) | inactive | inactive | inactive | inactive | – | – | inactive | inactive | inactive | inactive | – | inactive | 14.1 µM (active) | inactive | inactive | inactive | inactive | – | inactive | inactive
11 | C#Cc1cccc(Nc2ncnc3cc(OCCOC)c(OCCOC)cc23)c1 | – | inactive | – | – | 8.49 µM (active) | 15.1 µM (active) | – | inactive | – | inactive | – | – | 11.2 µM (active) | inactive | – | – | 12.6 µM (active) | 11.2 µM (active) | – | inactive
12 | NC(N)=NC(=O)c1nc(Cl)c(N)nc1N | – | inactive | – | – | 9.53 µM (active) | 6.75 µM (active) | – | – | – | – | 15.1 µM (active) | 11.2 µM (active) | 2.24 µM (active) | – | 8.91 µM (active) | 7.08 µM (active) | 12.6 µM (active) | 8.91 µM (active) | 7.08 µM (active) | inactive
13 | Cc1c(C)c2c(c(C)c1O)CCC(C)(COc1ccc(CC3SC(=O)NC3=O)cc1)O2 (centres undefined) | inactive | inactive | inactive | inactive | 15.1 µM (active) | – | – | – | – | inactive | 12 µM (active) | inactive | – | inactive | – | – | 10 µM (active) | – | inactive | inactive
14 | CN1CCN(CCCN2c3ccccc3Sc3ccc(C(F)(F)F)cc32)CC1 | – | – | 5.36 µM (active) | 8.91 µM (active) | 8.49 µM (active) | 7.57 µM (active) | 16.9 µM (active) | 12.6 µM (active) | – | inactive | 7.57 µM (active) | – | 8.91 µM (active) | – | 8.91 µM (active) | 2.24 µM (active) | 12.6 µM (active) | 12.6 µM (active) | 10 µM (active) | –
15 | Cn1cnc([N+](=O)[O-])c1Sc1ncnc2nc[nH]c12 | inactive | inactive | inactive | inactive | inactive | – | inactive | inactive | 8.91 µM (active) | inactive | – | inactive | – | inactive | – | – | – | inactive | – | inactive
16 | Cc1oncc1C(=O)Nc1ccc(C(F)(F)F)cc1 | inactive | inactive | inactive | inactive | inactive | – | inactive | inactive | inactive | inactive | – | – | 3.16 µM (active) | inactive | inactive | – | inactive | inactive | inactive | inactive
17 | Cc1ccccc1C(OCCN(C)C)c1ccccc1 (centres undefined) | – | – | – | – | 6.75 µM (active) | 7.57 µM (active) | – | inactive | inactive | inactive | – | inactive | – | – | 12.6 µM (active) | – | – | inactive | – | –
18 | CCOC(=O)C1=C[C@@]2(CC)CCCN3CCc4c(n1c1ccccc41)[C@H]32 | 9.53 µM (active) | – | 12 µM (active) | – | 13.5 µM (active) | 7.57 µM (active) | 12 µM (active) | – | – | – | 7.57 µM (active) | – | – | – | – | – | – | – | – | –
19 | O=C1CCc2cc(OCCCCc3nnnn3C3CCCCC3)ccc2N1 | inactive | inactive | inactive | – | inactive | inactive | inactive | – | – | – | inactive | – | inactive | inactive | – | – | – | – | – | inactive
20 | CC(C)C[C@H](NC(=O)[C@@H](O)[C@H](N)Cc1ccccc1)C(=O)O | 6.75 µM (active) | – | 6.01 µM (active) | 5.62 µM (active) | 4.78 µM (active) | 6.75 µM (active) | 6.01 µM (active) | 3.16 µM (active) | 7.94 µM (active) | 10 µM (active) | 4.78 µM (active) | – | 4.47 µM (active) | – | 7.94 µM (active) | 5.01 µM (active) | 7.08 µM (active) | 10 µM (active) | – | 12 µM (active)
21 | CCCc1nn(C)c2c(=O)[nH]c(-c3cc(S(=O)(=O)N4CCN(C)CC4)ccc3OCC)nc12 | inactive | inactive | inactive | inactive | inactive | inactive | – | inactive | inactive | inactive | inactive | inactive | 11.2 µM (active) | inactive | inactive | inactive | inactive | inactive | inactive | inactive
